Data published in PubChem BioAssay (EPA / NIEHS).
Activity calls are given as the source filed them. How the source made its calls: active means hit-call score of the fitted dose curve at least 0.9, where 1 is the maximum; inactive means score below 0.9.

Assays:
Conditions in all cases: mRNA level, 48 h; actives raise or lower the signal
[1] = read-out: DNA damage-inducible transcript 3 (DDIT3), DDIT3 (gene 1649); assay: LTEA_HepaRG_DDIT3: Life Technologies and Expression Analysis (LTEA) Assay for DNA damage-inducible transcript 3 (DDIT3) using HepaRG (AID 2283488)
In short: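 DDIT3 transcript was quantified by qRT-PCR with ACTB/GAPDH/POLR2A normalization after 48 h chemical treatment of differentiated HepaRG cells in 0.5% DMSO. Dosing was eight-point, half-log, top 100 uM, duplicate wells. Curves fitted bidirectionally versus DMSO.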

[2] = read-out: Pro-epidermal growth factor (Homo sapiens) (UniProt P01133); assay: LTEA_HepaRG_EGF: Life Technologies and Expression Analysis (LTEA) Assay for Epidermal growth factor (EGF) using HepaRG (AID 2283489)
In short: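 Differentiated human HepaRG cells, plated 48 h then switched to serum-free induction medium, were exposed for 48 h to test chemicals (8-point half-log series, top 100 uM, 0.5% DMSO). EGF mRNA was quantified by qRT-PCR, normalized to ACTB, GAPDH, POLR2A.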

[3] = read-out: Early growth response protein 1 (EGR1) transcription factor, EGR1 (gene 1958); assay: LTEA_HepaRG_EGR1: Life Technologies and Expression Analysis (LTEA) Assay for Early growth response protein 1 (EGR1) transcription factor using HepaRG (AID 2283490)
In short: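 EGR1 transcript levels quantified by qRT-PCR (Fluidigm arrays) against three housekeeping genes after 48 h chemical exposure of HepaRG cells. Eight-point half-log series topping at 100 uM, 0.5% DMSO vehicle, analyzed for gain or loss.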

[4] = read-out: Ezrin (EZR), EZR (gene 7430); assay: LTEA_HepaRG_EZR: Life Technologies and Expression Analysis (LTEA) Assay for Ezrin (EZR) using HepaRG (AID 2283491)
In short: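 Read-out is EZR transcript level by qRT-PCR, normalized to three housekeeping genes and fitted bidirectionally against the DMSO control. Human HepaRG cells received test chemicals for 48 h at eight half-log concentrations up to 100 uM in 0.5% DMSO.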

[5] = read-out: Fatty Acid-Binding Protein 1 (FABP1), FABP1 (gene 2168); assay: LTEA_HepaRG_FABP1: Life Technologies and Expression Analysis (LTEA) Assay for Fatty Acid-Binding Protein 1 (FABP1) using HepaRG (AID 2283494)
In short: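 FABP1 expression by TaqMan qRT-PCR, normalised to three housekeeping genes, in HepaRG cells after 48 h chemical treatment. Eight-point half-log series topping at 100 uM in 0.5% DMSO, duplicates; gain or loss fitted relative to vehicle.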

[6] = read-out: Glutamate-cysteine ligase catalytic (GCLC), GCLC (gene 2729); assay: LTEA_HepaRG_GCLC: Life Technologies and Expression Analysis (LTEA) Assay for Glutamate-cysteine ligase catalytic (GCLC) using HepaRG (AID 2283498)
In short: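 Expression by TaqMan qRT-PCR, normalized to three housekeeping genes (ACTB, GAPDH, POLR2A), with up- or down-regulation fitted against DMSO. HepaRG cells dosed in duplicate for 48 h with 8 half-log concentrations up to 100 uM, vehicle 0.5% DMSO.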

[7] = read-out: growth arrest and DNA damage 45 (GADD45G), GADD45G (gene 10912); assay: LTEA_HepaRG_GADD45G: Life Technologies and Expression Analysis (LTEA) Assay for growth arrest and DNA damage 45 (GADD45G) using HepaRG (AID 2283499)
In short: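 Differentiated human HepaRG cells in serum-free induction medium were exposed for 48 h to 8 half-log concentrations up to 100 uM in 0.5% DMSO, in duplicate. GADD45G mRNA was measured by TaqMan qRT-PCR, normalised to ACTB, GAPDH and POLR2A, and fitted bidirectionally against DMSO.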

[8] = read-out: Glutamate-cysteine ligase regulatory (GCLM), GCLM (gene 2730); assay: LTEA_HepaRG_GCLM: Life Technologies and Expression Analysis (LTEA) Assay for Glutamate-cysteine ligase regulatory (GCLM) using HepaRG (AID 2283500)
In short: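 GCLM expression quantified by qRT-PCR, normalized to three housekeeping genes, after 48 h chemical treatment of HepaRG cells in duplicate at 8 concentrations (top 100 uM, half-log steps, 0.5% DMSO). Changes fitted both directions against vehicle.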

[9] = read-out: Glutathione S-transferase M3 (GSTM3), GSTM3 (gene 2947); assay: LTEA_HepaRG_GSTM3: Life Technologies and Expression Analysis (LTEA) Assay for Glutathione S-transferase M3 (GSTM3) using HepaRG (AID 2283501)
In short: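 Differentiated HepaRG cells in serum-free induction medium were exposed in duplicate for 48 h to 8 half-log concentrations up to 100 uM in 0.5% DMSO. GSTM3 mRNA was measured by TaqMan qRT-PCR, normalized to ACTB/GAPDH/POLR2A, and fitted bidirectionally versus DMSO.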

[10] = read-out: Heat shock 70 kDa protein 1 (HSPA1A), gene 3303; assay: LTEA_HepaRG_HSPA1A: Life Technologies and Expression Analysis (LTEA) Assay for Heat shock 70 kDa protein 1 (HSPA1A) using HepaRG (AID 2283502)
In short: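 HSPA1A expression measured by qRT-PCR with ACTB/GAPDH/POLR2A normalization; curves fitted in both directions relative to DMSO vehicle. Exposure: 48 h in HepaRG cells, duplicate 8-point half-log series from 100 uM, 0.5% DMSO, serum-free induction medium.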

CYP2C9 (gene 1559) = assay: LTEA_HepaRG_CYP2C9: Life Technologies and Expression Analysis (LTEA) Assay for CYP2C9 using HepaRG (AID 2283484)
In short: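 CYP2C9 transcript level, quantified by TaqMan qRT-PCR against three housekeeping genes, was fitted bidirectionally relative to 0.5% DMSO. HepaRG cultures were treated 48 h, in duplicate, at eight half-log concentrations topping at 100 uM.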

CYP2E1 (gene 1571) = assay: LTEA_HepaRG_CYP2E1: Life Technologies and Expression Analysis (LTEA) Assay for CYP2E1 using HepaRG (AID 2283485)
In short: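 CYP2E1 transcript measured by Fluidigm qRT-PCR against three housekeeping genes in human HepaRG cells treated 48 h (top 100 uM, half-log steps, 0.5% DMSO vehicle). Gain or loss fitted relative to DMSO baseline.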

CYP4A11 (gene 1579) = assay: LTEA_HepaRG_CYP4A11: Life Technologies and Expression Analysis (LTEA) Assay for CYP4A11 using HepaRG (AID 2283486)
In short: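 Differentiated HepaRG cells, serum-free induction medium, exposed 48 h in duplicate to 8-point half-log series from 100 uM in 0.5% DMSO. CYP4A11 mRNA measured by qRT-PCR, normalized to ACTB, GAPDH, POLR2A; bidirectional fit versus DMSO.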

[11] = read-out: Cytochrome P450 3A4 (Homo sapiens) (UniProt P08684); assay: LTEA_HepaRG_CYP3A4: Life Technologies and Expression Analysis (LTEA) Assay for CYP3A4 using HepaRG (AID 2283487)
In short: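 HepaRG, 48 h exposure, 8-pt CRC from 100 uM (half-log), 0.5% DMSO, duplicates; serum-free induction medium. Readout: CYP3A4 mRNA, qRT-PCR, ACTB/GAPDH/POLR2A normalization. Bidirectional fit vs DMSO.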

[12] = read-out: Cytochrome P450 3A7 (Homo sapiens) (UniProt P24462); assay: LTEA_HepaRG_CYP3A7: Life Technologies and Expression Analysis (LTEA) Assay for CYP3A7 using HepaRG (AID 2283492)
In short: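 HepaRG cells plated 48 h, then dosed in serum-free induction medium for 48 h at 8 concentrations (top 100 uM, half-log steps, 0.5% DMSO). CYP3A7 mRNA by qRT-PCR, normalised to ACTB/GAPDH/POLR2A; bidirectional fit versus DMSO.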

CYP3A5 (gene 1577) = assay: LTEA_HepaRG_CYP3A5: Life Technologies and Expression Analysis (LTEA) Assay for CYP3A5 using HepaRG (AID 2283493)
In short: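 mRNA levels were quantified by qRT-PCR on Fluidigm arrays and normalized to three housekeeping genes. Differentiated HepaRG cells received 48 h exposure (top 100 uM, half-log steps, 0.5% DMSO vehicle, duplicate); bidirectional fitting versus DMSO.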

[13] = read-out: Cytochrome P450 7A1 (Homo sapiens) (UniProt P22680); assay: LTEA_HepaRG_CYP7A1: Life Technologies and Expression Analysis (LTEA) Assay for Cytochrome P450 7A1 (CYP7A1) using HepaRG (AID 2283496)
In short: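 HepaRG, 48 h exposure, 8-pt half-log series from 100 uM, 0.5% DMSO vehicle, duplicates. Readout: TaqMan qRT-PCR mRNA vs three housekeeping genes; bidirectional curve fit against DMSO baseline.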

[14] = read-out: Glutathione S-Transferase (GSTA2), GSTA2 (gene 2939); assay: LTEA_HepaRG_GSTA2: Life Technologies and Expression Analysis (LTEA) Assay for Glutathione S-Transferase (GSTA2) using HepaRG (AID 2283497)
In short: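 GSTA2 transcript levels came from Fluidigm TaqMan qRT-PCR normalized to three housekeeping genes, fitted in both directions against DMSO. HepaRG cultures received chemicals for 48 h in serum-free induction medium (0.5% DMSO), 8 half-log concentrations up to 100 uM, duplicate.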

[15] = read-out: Hypoxia-inducible factor 1-alpha (Homo sapiens) (UniProt Q16665); assay: LTEA_HepaRG_HIF1A: Life Technologies and Expression Analysis (LTEA) Assay for Hypoxia-inducible factor 1 (HIF1A) Trancription factor using HepaRG (AID 2283503)
In short: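 HIF1A transcript level read by qRT-PCR (ACTB, GAPDH, POLR2A normalization) after 48 h chemical exposure of HepaRG cultures. Eight half-log concentrations, top 100 uM, 0.5% DMSO vehicle, duplicates; bidirectional curve fit against DMSO baseline.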

Measured: AC50

Chain of Cytochrome P450 3A7 (Homo sapiens) (P24462 whole entry, looked up): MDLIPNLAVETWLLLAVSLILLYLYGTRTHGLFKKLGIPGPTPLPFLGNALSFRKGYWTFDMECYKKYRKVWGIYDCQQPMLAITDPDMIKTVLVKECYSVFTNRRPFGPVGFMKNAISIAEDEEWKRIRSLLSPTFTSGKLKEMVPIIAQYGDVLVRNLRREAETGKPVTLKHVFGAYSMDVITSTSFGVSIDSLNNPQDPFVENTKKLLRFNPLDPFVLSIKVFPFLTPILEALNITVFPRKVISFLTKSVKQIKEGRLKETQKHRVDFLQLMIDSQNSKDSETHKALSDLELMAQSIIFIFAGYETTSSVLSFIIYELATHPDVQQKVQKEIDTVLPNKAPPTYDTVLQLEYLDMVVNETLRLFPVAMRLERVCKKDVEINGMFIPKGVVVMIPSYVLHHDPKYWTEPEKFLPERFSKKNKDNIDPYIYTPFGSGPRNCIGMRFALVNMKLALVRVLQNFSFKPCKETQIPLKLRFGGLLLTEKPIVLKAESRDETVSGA
Chain of Hypoxia-inducible factor 1-alpha (Homo sapiens) (Q16665 whole entry, looked up): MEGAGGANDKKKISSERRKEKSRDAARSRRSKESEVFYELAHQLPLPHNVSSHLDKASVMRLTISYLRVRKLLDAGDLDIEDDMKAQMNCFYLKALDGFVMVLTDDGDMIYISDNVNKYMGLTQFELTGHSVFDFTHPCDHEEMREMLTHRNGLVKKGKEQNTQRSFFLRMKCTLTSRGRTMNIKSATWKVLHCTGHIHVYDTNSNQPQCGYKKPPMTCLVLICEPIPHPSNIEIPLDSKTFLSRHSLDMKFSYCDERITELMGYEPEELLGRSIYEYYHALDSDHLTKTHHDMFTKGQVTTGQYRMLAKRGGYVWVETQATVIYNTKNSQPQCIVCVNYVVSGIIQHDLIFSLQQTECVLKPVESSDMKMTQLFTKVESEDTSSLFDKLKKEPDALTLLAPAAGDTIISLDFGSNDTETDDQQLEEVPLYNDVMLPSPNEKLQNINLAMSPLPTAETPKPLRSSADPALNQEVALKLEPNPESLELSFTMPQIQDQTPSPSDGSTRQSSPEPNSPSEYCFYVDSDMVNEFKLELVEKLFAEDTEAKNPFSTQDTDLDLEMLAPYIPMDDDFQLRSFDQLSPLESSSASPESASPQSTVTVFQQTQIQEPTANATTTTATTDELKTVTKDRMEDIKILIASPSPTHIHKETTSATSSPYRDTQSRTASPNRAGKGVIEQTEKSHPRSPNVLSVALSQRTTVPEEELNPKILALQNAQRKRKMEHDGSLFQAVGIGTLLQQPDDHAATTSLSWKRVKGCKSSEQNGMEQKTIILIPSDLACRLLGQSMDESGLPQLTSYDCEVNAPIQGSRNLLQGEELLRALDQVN
Chain of Cytochrome P450 3A4 (Homo sapiens) (P08684 whole entry, looked up): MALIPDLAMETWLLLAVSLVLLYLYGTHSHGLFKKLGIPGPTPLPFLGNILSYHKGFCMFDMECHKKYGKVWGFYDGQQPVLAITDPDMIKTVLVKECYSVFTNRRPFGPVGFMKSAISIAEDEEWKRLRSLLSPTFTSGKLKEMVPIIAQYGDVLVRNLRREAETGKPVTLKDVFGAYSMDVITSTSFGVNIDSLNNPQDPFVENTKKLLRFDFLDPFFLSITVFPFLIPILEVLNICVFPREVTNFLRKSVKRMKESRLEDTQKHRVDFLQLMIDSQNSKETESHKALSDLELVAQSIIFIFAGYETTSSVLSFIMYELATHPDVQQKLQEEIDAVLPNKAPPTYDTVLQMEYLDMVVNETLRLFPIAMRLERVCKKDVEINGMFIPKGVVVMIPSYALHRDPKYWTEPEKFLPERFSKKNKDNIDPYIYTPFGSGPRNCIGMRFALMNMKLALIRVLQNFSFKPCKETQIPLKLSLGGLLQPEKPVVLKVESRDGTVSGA

COP(=O)(OC)C(O)C(Cl)(Cl)Cl (stereo not drawn)
inactive: [1] | [2] | [3] | [4] | [5] | [6] | [7] | [8] | [9] | [10]

Cc1nn(-c2cc(NS(C)(=O)=O)c(Cl)cc2Cl)c(=O)n1C(F)F
active: CYP2E1 (gene 1571) 12.8 µM | [11] 3.03 µM | [12] 7.34 µM
not listed: [2]
inactive: all other assays above
